Values quoted from earlier work, collected in PubChem BioAssay AID977611.
The campaign covered roughly 3,900 compounds. About 3,900 (100%) were called active. No cut-off is given here; in the data, nearly all actives have Kd up to about 4200 µM. The set was probably picked from earlier hits. Some of the results follow. Bridge positions count the residues as written; N and C are the ends. Where a SMILES comes first, the peptide text is derived from it. Non-standard residues stand in square brackets, D forms with d. Square brackets hold non-standard residues; d marks the D form. Residues, ends and D or L forms follow the SMILES beside them. Peptide text beside a SMILES is read from it. Orn(CH(NH2)2) = NC(N)NCCC[C@H](N)C(=O)O

Assay: PubChem AID 977611
Settings: PDB protein-ligand complexes, literature Kd

## CC[C@H](C)[C@H](N)C(=O)N[C@H](C(=O)NCC(=O)NCC(=O)N[C@H]1CSSC[C@@H](C(=O)O)NC(=O)[C@H](CCC(=O)O)NC(=O)[C@H](CCC(=O)O)NC(=O)[C@H](CCCN=C(N)N)NC(=O)[C@H](CC(=O)O)NC(=O)[C@H](CCSC)NC(=O)[C@H](Cc2c[nH]c3ccccc23)NC(=O)[C@H](Cc2ccc(O)cc2)NC(=O)[C@@H]2CCCN2C1=O)[C@@H](C)CC (H-IIGGCPYWMDREEC-OH; disulfide 5-14)
protein: Hepatocyte growth factor HGF-Beta V495, PDB entry 4o3u
  Kd: 0.4 µM (active)

## CC(C)C[C@H](NC(=O)[C@@H]1CSSC[C@@H]2NC(=O)[C@H](CC(N)=O)NC(=O)[C@@H](N)CSSC[C@H](NC(=O)[C@H](CC(C)C)NC(=O)[C@H](Cc3ccccc3)NC(=O)[C@H]([C@@H](C)O)NC(=O)[C@H](CCC(=O)O)NC(=O)[C@@H]3CCCN3C(=O)[C@H](C)NC(=O)[C@H](CCCCN)NC2=O)C(=O)N[C@@H](Cc2ccc(O)cc2)C(=O)N[C@@H](Cc2c[nH]c3ccccc23)C(=O)N[C@@H](CCCNC(N)N)C(=O)N1)C(=O)N[C@@H](CCC(N)=O)C(=O)N[C@@H](Cc1c[nH]cn1)C(N)=O (H-CNCKAPETFLCYW[Orn(CH(NH2)2)]CLQH-NH2; disulfide 1-11, 3-15)
protein: E3 ubiquitin-protein ligase Mdm2, PDB entry 3iux
  Kd: 0.0251 µM (active)

## N#Cc1c(O)c2c(-c3ccc(Br)cc3)c(Br)sc2[nH]c1=O
protein: 5'-AMP-activated protein kinase catalytic subunit AMPK alpha1-belta1-gamma1, PDB entry 4qfs
  Kd: 0.9 µM (active)

## N#Cc1c(O)c2c(-c3ccc(-c4ccccc4O)cc3)c(Cl)sc2[nH]c1=O
protein: 5'-AMP-activated protein kinase catalytic subunit AMPK alpha1-belta1-gamma1, PDB entry 4qfr
  Kd: 0.0074 µM (active)

## Cc1nc2c(=O)[nH]c(=O)[nH]c2n(C[C@H](O)[C@H](O)[C@H](O)CO)c1=O
protein: Major histocompatibility complex class I-related gene protein, PDB entry 4l4v
  Kd: 1.65 µM (active)

## CCNc1cc2c(cc1C)C(c1ccccc1C(=O)OCC)c1cc(C)c(NCC)cc1O2
protein: Putative regulatory protein, PDB entry 3vvz
  Kd: 26.4 µM (active)

## C[C@@H](O)CN1CC2=C(C1)c1ccccc1Nc1ccccc12
protein: Renin, PDB entry 4gj9
  Kd: 500 µM (active)

## CC[C@H](C)[C@H](NC(=O)CNC(=O)[C@@H](N)CCC(N)=O)C(=O)N[C@H](C(=O)N[C@@H](CCCCN)C(=O)N1CCC[C@H]1C(=O)N[C@@H](C)C(=O)N[C@H](C(=O)N[C@@H](CCCNC(N)N)C(=O)N[C@@H](CCCNC(N)N)C(=O)N[C@@H](CC(C)C)C(=O)N[C@@H](C)C(=O)N[C@@H](CCCNC(N)N)C(=O)N[C@@H](CCCNC(N)N)C(=O)NCC(=O)O)[C@@H](C)CC)[C@@H](C)O (H-QGITKPAI[Orn(CH(NH2)2)][Orn(CH(NH2)2)]LA[Orn(CH(NH2)2)][Orn(CH(NH2)2)]G-OH)
protein: Histone-binding protein RBBP7, PDB entry 3cfs
  Kd: 1.1 µM (active)

## CC[C@H](C)[C@H](NC(=O)CNC(=O)[C@H](CCC(N)=O)NC(=O)[C@@H](NC(=O)[C@H](CC(N)=O)NC(=O)[C@@H](N)CC(=O)O)[C@@H](C)CC)C(=O)N[C@H](C(=O)N[C@@H](CCCCN)C(=O)N1CCC[C@H]1C(=O)N[C@@H](C)C(=O)N[C@H](C(=O)N[C@@H](CCCNC(N)N)C(=O)N[C@@H](CCCNC(N)N)C(=O)N[C@@H](CC(C)C)C(=O)N[C@@H](C)C(=O)N[C@@H](CCCNC(N)N)C(=O)N[C@@H](CCCNC(N)N)C(=O)NCC(=O)O)[C@@H](C)CC)[C@@H](C)O (H-DNIQGITKPAI[Orn(CH(NH2)2)][Orn(CH(NH2)2)]LA[Orn(CH(NH2)2)][Orn(CH(NH2)2)]G-OH)
protein: Histone-binding protein RBBP7, PDB entry 3cfv
  Kd: 0.9 µM (active)

## O[C@@H]1[C@H](O)CO[C@](O)(CO[P+](O)(O)O)[C@H]1O
protein: GLUCOKINASE REGULATORY PROTEIN, PDB entry 4bb9
  Kd: 1 µM (active)

## O=C(NCCC1C=CCCC1)Nc1ccc2nnsc2c1 (stereo unspecified)
protein: Protein arginine N-methyltransferase 3, PDB entry 3smq
  Kd: 9.5 µM (active)

## OC[C@H]1O[C@@H](Oc2ccc([C@@H](c3ccc(O)c(Cl)c3)c3ccccc3S(O)(O)O)cc2Cl)[C@H](O)[C@@H](O)[C@H]1O
protein: PA-I galactophilic lectin, PDB entry 4lk6
  Kd: 6.3 µM (active)

## C/C(=C/C=C/C(C)=C/C(=O)O)Cc1cccc2ccc(C)cc12
protein: Retinoic acid receptor RXR-alpha, PDB entry 4poj
  Kd: 0.008 µM (active)

## NCc1ccc2occc2c1
protein: CATIONIC TRYPSIN, PDB entry 4ab9
  Kd: 466 µM (active)

## NC1C=CN([C@@H]2O[C@H](CNC(=O)c3c[nH]c4scc[n+]34)[C@@H](O)[C@H]2O)C(=O)N1 (stereo partly specified)
protein: 2-C-methyl-D-erythritol 2,4-cyclodiphosphate synthase, PDB entry 3q8h
  Kd: 70 µM (active)

## NC1C=CN([C@@H]2O[C@H](CO)[C@@H](O)[C@H]2O)C(=O)N1 (stereo partly specified)
protein: Peptidyl-tRNA hydrolase, PDB entry 4jwk
  Kd: 0.00479 µM (active)

## O=C(CCN1CCCCC1)N1CCc2[nH]c(=O)c3cc(F)ccc3c2C1
protein: Putative ADP-ribosyltransferase Certhrax, PDB entry 4fxq
  Kd: 1.7 µM (active)

## C[C@H]1CCC[C@H](C[C@H]2Cc3cc(O)cc(O)c3C(=O)O2)O1
protein: Lysine--tRNA ligase, PDB entry 4pg3
  Kd: 0.014 µM (active)

## CC[C@H](C)[C@H](NC(=O)[C@H](CO)NC(=O)[C@@H]1CCCN1C(=O)[C@H](C)N)C(=O)N[C@@H](CC(=O)O)C(=O)N[C@@H](CCCNC(N)N)C(=O)N[C@@H](CO)C(=O)N[C@H](C(=O)N[C@@H](CCCCN)C(=O)N1CCC[C@H]1C(=O)N1CCC[C@H]1C(=O)N[C@@H](CC(C)C)C(=O)O)[C@@H](C)O (H-APSID[Orn(CH(NH2)2)]STKPPL-OH)
protein: Grb2-related adaptor protein 2(C-terminal SH3 domain (SH3C) of Mona/Gads, PDB entry 1oeb
  Kd: 0.118 µM (active)

## CC[C@H](C)[C@H](N)C(=O)N[C@@H](CCC(=O)O)C(=O)N[C@@H](CC(C)C)C(=O)N1CCC[C@H]1C(=O)N[C@@H](CCC(=O)O)C(=O)N[C@H](C(=O)N1CCC[C@H]1C(=O)N[C@@H](CO)C(=O)N[C@@H](CCC(=O)O)C(=O)N1CCC[C@H]1C(=O)N[C@@H](CC(C)C)C(=O)N1CCC[C@H]1C(=O)O)C(C)C (H-IELPEVPSEPLP-OH)
protein: Vacuolar protein sorting-associating protein 4A, PDB entry 2k3w
  Kd: 5.8 µM (active)

## CC[C@H](C)[C@H](NC(=O)[C@H](CC(C)C)NC(=O)[C@@H]1CCCN1C(=O)[C@@H]1CCCN1C(=O)[C@@H]1CCCN1C(=O)[C@H](CC(N)=O)NC(=O)[C@H](CO)NC(=O)[C@@H](NC(=O)[C@@H](N)[C@@H](C)O)[C@@H](C)CC)C(=O)N[C@@H](CO)C(=O)N[C@@H](CO)C(=O)N[C@@H](C)C(=O)N[C@@H](CCCCN)C(=O)O (H-TISNPPPLISSAK-OH)
protein: The MYND domain (NHR4) of ETO, PDB entry 2odd
  Kd: 109 µM (active)

## CC[C@H](C)[C@H](NC(=O)[C@@H](NC(=O)[C@H](CC(C)C)NC(=O)[C@H](C)NC(=O)[C@@H]1CCCN1C(=O)[C@H](CC(C)C)NC(=O)[C@@H](NC(=O)[C@@H]1CCCN1C(=O)[C@H](CCCCN)NC(=O)[C@H](CCCNC(N)N)NC(=O)[C@H](C)N)C(C)C)[C@@H](C)O)C(=O)N[C@@H](C)C(=O)O (H-A[Orn(CH(NH2)2)]KPVLPALTIA-OH)
protein: Mitogen-activated protein kinase 1 (R77A, E314A, I255G, C162S mutation), PDB entry 4h3q
  Kd: 8 µM (active)

## H-KPAAVVAPI-OH
protein: Ubiquitin ligase SIAH1, PDB entry 2a25
  Kd: 24 µM (active)

## CC[C@H](C)[C@H](NC(=O)[C@H](Cc1ccccc1)NC(=O)[C@H](CCCCN)NC(=O)CN)C(=O)N1CCC[C@H]1C(=O)N[C@@H](CO)C(=O)N[C@@H](CCCNC(N)N)C(=O)N1CCC[C@H]1C(=O)N[C@@H](C)C(=O)N1CCC[C@H]1C(=O)N[C@@H](CCCCN)C(=O)N1CCC[C@H]1C(=O)N1CCC[C@H]1C(=O)N[C@@H](CO)C(=O)N[C@@H](CO)C(=O)N[C@@H](C)C(=O)O (H-GKFIPS[Orn(CH(NH2)2)]PAPKPPSSA-OH)
protein: NAP1-binding protein 2, PDB entry 2lcs
  Kd: 0.2 µM (active)

## CC[C@H](C)[C@H](NC(=O)[C@@H](NC(=O)[C@@H](N)CS)[C@@H](C)CC)C(=O)N[C@@H](CO)C(=O)N[C@@H](C)C(=O)N[C@@H](CCSC)C(=O)N1CCC[C@H]1C(=O)N[C@H](C(=O)N[C@@H](CCCCN)C(=O)N[C@@H](CO)C(=O)N[C@@H](CO)C(=O)N[C@@H](CCCNC(N)N)C(=O)N[C@@H](CCCCN)C(=O)N[C@@H](C)C(=O)N[C@@H](CCCCN)C(=O)N[C@@H](CCCCN)C(=O)N1CCC[C@H]1C(=O)N[C@@H](C)C(=O)N[C@@H](CCC(N)=O)C(=O)O)[C@@H](C)O (H-CIISAMPTKSS[Orn(CH(NH2)2)]KAKKPAQ-OH)
protein: DDEF1 SH3 domain, PDB entry 2rqu
  Kd: 23.6 µM (active)

## H-ELPLVKI-OH
protein: Chaperone protein DnaK, PDB entry 4ezz
  Kd: 6.4 µM (active)

## CC[C@H](C)[C@H](NC(=O)[C@H](CO)NC(=O)[C@@H]1CCCN1C(=O)[C@H](C)N)C(=O)N[C@@H](CC(=O)O)C(=O)N[C@@H](CCCNC(N)N)C(=O)N[C@@H](CO)C(=O)N[C@H](C(=O)N[C@@H](CCCCN)C(=O)N1CCC[C@H]1C(=O)N[C@@H](C)C(=O)O)[C@@H](C)O (HELM PEPTIDE1{A.P.S.I.D.[NC(N)NCCC[C@H](N[*:1])C(=O)[*:2]].S.T.K.P.A}$$$$V2.0)
protein: mouse Gads T cell adaptor C-terminal SH3 domain, PDB entry 1h3h
  Kd: 0.22 µM (active)

## CC(C)(CO[P+](O)(O)O[P+](O)(O)OC[C@H]1O[C@@H](n2cnc3c(N)ncnc32)[C@H](O)[C@@H]1O[P+](O)(O)O)[C@@H](O)C(=O)NCCC(=O)NCCSC(=O)c1ccc2ccccc2c1O
protein: 1,4-Dihydroxy-2-naphthoyl-CoA synthase MenB, PDB entry 4qij
  Kd: 2.9 µM (active)

## CC(C)(CO[P+](O)(O)O[P+](O)(O)OC[C@H]1O[C@@H](n2cnc3c(N)ncnc32)[C@H](O)[C@@H]1O[P+](O)(O)O)[C@@H](O)C(=O)NCCC(=O)NCCSC(=O)CC[C@@H]1C(=O)CC[C@]2(C)C(=O)CC[C@@H]12
protein: HTH-type transcriptional repressor KstR2, PDB entry 4w97
  Kd: 0.08 µM (active)

## H-KTKLL-OH
protein: Coatomer subunit beta', PDB entry 4j78
  Kd: 22.5 µM (active)

## H-LKTKLL-OH
protein: coatomer alpha subunit, PDB entry 4j8b
  Kd: 16.1 µM (active)

## CC(=O)c1ccc(N2CCN(C(=O)CN3CC[C@@H](C(=O)Nc4ccc(O)c(Cl)c4)C3)CC2)cc1
protein: Mitogen-activated protein kinase 1 ERK2, PDB entry 4qyy
  Kd: 0.05 µM (active)

## O=C(Nc1ccc2[nH]nc(-c3ccncc3)c2c1)[C@@H]1CCN(CC(=O)N2CCN(c3ccc(-c4ncccn4)cc3)CC2)C1
protein: Mitogen-activated protein kinase 1 ERK2, PDB entry 4qta
  Kd: 0.2 µM (active)

## C/C(=N\Nc1nc2ccccc2s1)c1ccc(-c2cccc(S(=O)(=O)NC(=O)CCCCCc3ccccc3)c2)o1
protein: BCL-2-LIKE PROTEIN 1, PDB entry 3zk6
  Kd: 0.46 µM (active)

## CNCc1ccc(C(F)(F)F)cc1
protein: Dihydropteroate synthase BaDHPS, PDB entry 4nl1
  Kd: 130 µM (active)

## Nc1ncnc2c1ccn2[C@@H]1O[C@@H]2CO[P+](O)(O)O[C@H]2[C@H]1O
protein: Potassium/sodium hyperpolarization-activated cyclic nucleotide-gated channel 4 hHCN4, PDB entry 4nvp
  Kd: 0.027 µM (active)

## Nc1ncnc2c1ncn2[C@@H]1O[C@@H]2CO[P+](O)(O)O[C@H]3[C@@H](O)[C@H](n4cnc5c(N)ncnc54)O[C@@H]3CO[P+](O)(O)O[C@H]2[C@H]1O
PDB entry 4qsh
  Kd: 8 µM (active)
protein: PstA, PDB entry 4wk1
  Kd: 1.3 µM (active)
protein: Staphylococcus aureus PII-like signal transduction protein PstA, PDB entry 4d3h
  Kd: 0.37 µM (active)
